Compounds without any hit were thinned out: in the full panel of roughly 83,000, 20% have a hit.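 Treatment: one concentration, 48 hours, 96-well format. Scoring: percent growth, with anything below 10 considered active.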 A number with no mark means an inactive call. The source made the active and inactive calls.
What was measured:
Experiment in all cases: NCI-60 one-dose screen, 48 h (100 = growth as untreated, 0 = no growth, -100 = all killed)
HT29 colon = details: 10 µM unless noted
SNB-75 CNS = details: 10 µM unless noted
SNB-19 CNS = details: 10 µM unless noted
U251 CNS = details: 10 µM unless noted
PC-3 prostate = details: 10 µM unless noted
SK-MEL-5 melanoma = details: 10 µM unless noted
UACC-62 melanoma = details: 10 µM unless noted
LOX IMVI melanoma = details: 10 µM unless noted
SK-MEL-28 melanoma = details: 10 µM
SK-MEL-2 melanoma = details: 10 µM unless noted
SN12C renal = details: 10 µM unless noted
UO-31 renal = details: 10 µM unless noted
TK-10 renal = details: 10 µM unless noted
ACHN renal = details: 10 µM unless noted
CAKI-1 renal = details: 10 µM unless noted
A498 renal = details: 10 µM unless noted
CCRF-CEM leukemia = details: 10 µM unless noted
MOLT-4 leukemia = details: 10 µM unless noted
SR leukemia = details: 10 µM unless noted

Structure (SMILES)	growth (HT29 colon)	growth (SNB-75 CNS)	growth (SNB-19 CNS)	growth (U251 CNS)	growth (PC-3 prostate)	growth (SK-MEL-5 melanoma)	growth (UACC-62 melanoma)	growth (LOX IMVI melanoma)	growth (SK-MEL-28 melanoma)	growth (SK-MEL-2 melanoma)	growth (SN12C renal)	growth (UO-31 renal)	growth (TK-10 renal)	growth (ACHN renal)	growth (CAKI-1 renal)	growth (A498 renal)	growth (CCRF-CEM leukemia)	growth (MOLT-4 leukemia)	growth (SR leukemia)
CCOC(=O)c1cnc2ccc(Cl)cc2c1NCCCN(C)C	27.3%	35.6%	24.5%	8.33% (active)	25.7%	-50.8% (active)	-15.6% (active)	1.24% (active)	50.1%	-0.411% (active)	18.1%	-22.8% (active)	33.8%	18.3%	-4.21% (active)	31%	-4.96% (active)	-5.58% (active)	-5.95% (active)
CCOC(=O)C1(Cc2ccccc2)CCN(Cc2cccc(OC)c2O)CC1	22.2%	37.7%	14.9%	3.94% (active)	25%	-33.4% (active)	-7.92% (active)	5.51% (active)	38%	9.33% (active)	10.7%	-11.8% (active)	36.7%	10.8%	-11.3% (active)	21.2%	9.78% (active)	9.72% (active)	7.58% (active)
NC1(N2SC(S)=C3CCCC=C32)CCCCC1	97.1%	91.7%	96.9%	101%	109%	104%	104%	94.7%	114%	111%	104%	78.6%	99.5%	102%	97%	101%	105%	87%	86.9%
O=C(Cc1ccccc1)NC(c1ccc(Cl)cc1)c1c(O)ccc2ccccc12 (stereo not given)	12.8%	40%	20.8%	1.3% (active)	3.12% (active)	-49.5% (active)	5.84% (active)	10.4%	36.6%	-3.92% (active)	14.9%	-7.48% (active)	17.1%	10.1%	4.37% (active)	32.8%	13.4%	9.11% (active)	4.83% (active)
CCOC(=O)C1(C(=O)OCC)N=C(c2ccccc2)C=C1c1ccccc1	76.2%	81.2%	95.4%	83.3%	83.8%	90.1%	82%	94.9%	105%	82.8%	89.8%	76%	112%	87.7%	83.1%	84.4%	77.5%	81.1%	69.7%
O=c1cc(NC2CCN(CCCc3ccccc3)CC2)c2cc(Cl)ccc2o1	-12.9% (active)	-5.24% (active)	25.6%	-24.7% (active)	0% (active)	-54.6% (active)	9.81% (active)	-1.07% (active)	8.62% (active)	-44% (active)	6.09% (active)	-10.4% (active)	-13.9% (active)	10.3%	-10.6% (active)	-19% (active)	3.59% (active)	1.27% (active)	-11.4% (active)
COc1ccc(OC)c(N(CCN2C(=O)c3ccccc3C2=O)C(=O)CCl)c1	12.5%	87.4%	114%	60.9%	31.9%	94%	70.5%	-11.8% (active)	100%	72.3%	90.5%	-92.1% (active)	110%	78.8%	29.9%	72.4%	-57.4% (active)	54.6%	-48.6% (active)
COc1ccc(Cn2c(Br)c3c(c2-c2cc(OC)c(OC)c(OC)c2)CCc2sc(NC(C)=O)nc2-3)cc1	33.7%	25.3%	41%	39.2%	43.7%	16.6%	29.7%	33.3%	39.2%	55.6%	71.9%	13.9%	70.6%	53.7%	44%	21.5%	16.9%	45.1%	14.3%
O=C(Nc1ccc(C23CC4CC(CC(c5ccccc5)(C4)C2)C3)cc1)c1cccs1	53.8%	98.6%	91.9%	69.8%	60%	56.1%	63.8%	76.5%	79.5%	75.6%	66.7%	66.5%	76.9%	76.9%	77.6%	65.4%	56.8%	57.7%	38.7%
O=C(CSc1ccc2nnc(-c3cccc(F)c3)n2n1)Nc1ccc2c(c1)OCO2	99.6%	-22.3% (active)	100%	70.3%	40.1%	86.1%	83.2%	61.1%	79.7%	92.6%	80.5%	70.4%	112%	87.9%	84.1%	104%	32.5%	62.1%	56.3%
CCOc1cccc(/C=N/NC(=O)C(=O)Nc2cccc(C(F)(F)F)c2)c1O	41.3%	68.1%	41.3%	22.9%	44.5%	-25.5% (active)	2.68% (active)	6.47% (active)	44.6%	36.9%	30.6%	9.54% (active)	46.1%	16.6%	9.87% (active)	55.9%	14.1%	19.1%	15.9%
CC(C)(C)c1ccc(C2CC(=O)C3=C(C2)Nc2ccccc2N(C(=O)c2ccccc2Cl)C3c2ccc(F)cc2)cc1 (stereo not given)	-9.44% (active)	66.4%	9.35% (active)	3.98% (active)	8.88% (active)	-97.5% (active)	-53.8% (active)	-11.8% (active)	38.6%	-11.5% (active)	3.86% (active)	23.7%	58.9%	19.9%	2.95% (active)	35.5%	15.7%	6.7% (active)	9.77% (active)
C[n+]1c2ccccc2nc2ccc(NCCO)cc21	8.37% (active)	98.8%	78.3%	80.5%	50.7%	98%	84.1%	90.6%	110%	102%	85.6%	45.8%	127%	83.7%	93.4%	75.1%	64.5%	63.8%	60.3%
FC(F)(F)c1cccc(CNC2CCN(CCc3ccccc3)CC2)c1	46.9%	71.2%	91.7%	77.4%	25.2%	90%	86.4%	56%	85.1%	91%	85.4%	56.3%	79.8%	90.7%	60.2%	60.4%	13.2%	54.3%	29.3%
O=S1(=O)CCN(Cc2ccccc2)CC1	103%	111%	92%	104%	101%	96.5%	106%	98.3%	102%	119%	101%	103%	94.3%	97%	89.1%	75.9%	98.1%	105%	87.3%

— PubChem BioAssay (NCI)
